Screening results deposited in PubChem BioAssay by NMMLSC.
An excerpt weighted towards active compounds, which were near 0.93% of everything screened.
AGP1-GFP MLPCN: alters AGP1-GFP fluorescence in TOR pathway yeast screen; hit rate 0.02% among 320,000; GFP response vs DMSO, % at 10 µM; S. cerevisiae AGP1-GFP multiplex flow cytometry, 3 h; GFP as percent of DMSO wells;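 active means GFP response relative to DMSO above a set limit, near screen average plus 3 SD, cut at about 150% in these data; inconclusive means fewer than 70 cells counted for the yeast strain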;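 further: median GFP channel fluorescence of the gated AGP1 strain per well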
MEP2-GFP yeast: alters MEP2-GFP fluorescence in TOR pathway yeast screen. S. cerevisiae MEP2-GFP strain, flow cytometry GFP, 3 h; 100% = DMSO control level. GFP response vs DMSO, % at 10 µM. hit rate 0.51% among 330,000. AID 2016;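 active means GFP response versus DMSO above a set limit, roughly screen mean plus 3 SD, cut at about 180% in these data; inconclusive means fewer than 70 cells counted for a yeast strain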;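 further: median GFP fluorescence of the barcode-gated MEP2-GFP cells per well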
LAP4 TOR yeast: modulators of TOR pathway LAP4-GFP in S. cerevisiae; S. cerevisiae LAP4-GFP multiplex, flow cytometry GFP, 3 h; median GFP as percent of DMSO wells; GFP response vs DMSO, % at 10 µM; hit rate 0.34% among 320,000; AID 2023;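 active means GFP response vs DMSO above a set limit, about the screen mean plus 3 SD, cut at about 150% in these data; inconclusive means under 70 cell events counted for the yeast strain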
RPL19A TOR yeast: alters RPL19A-GFP fluorescence in TOR pathway yeast screen; S. cerevisiae RPL19A-GFP strain, flow cytometry, 3 h; active compounds read low; percent response vs DMSO, % at 10 µM; hit rate 0.3% among 330,000;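 active means percent response vs DMSO below 50%; inconclusive means fewer than 70 events counted for the yeast strain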;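 further: median channel GFP fluorescence of the barcoded RPL19A-GFP strain; ratio of sample median GFP to plate DMSO average so 100% = DMSO; lower means less RPL19A-GFP as with rapamycin TOR inhibition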
CIT2 TOR yeast: yeast TOR pathway CIT2-GFP modulation | S. cerevisiae CIT2-GFP strain, flow cytometry, 3 h; 100 means same as DMSO wells | GFP response vs DMSO, % at 10 µM | hit rate 0.065% among 320,000 | AID 2029;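 active means GFP response relative to DMSO above a set limit, near the screen mean plus 3 SD, cut at about 150% in these data; inconclusive means Fewer than 70 cells measured for a yeast strain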;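 further: ratio of well median GFP fluorescence to mean of DMSO wells on the plate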
The depositor's hits bear a star; ? = inconclusive; / = no result given; [ ] = remark or other dose.

SMILES	AGP1-GFP MLPCN	MEP2-GFP yeast	LAP4 TOR yeast	RPL19A TOR yeast	CIT2 TOR yeast
COc1ccc(N=c2oc3cc(O)ccc3cc2C(=O)NCC2CCCO2)c(OC)c1 (configuration not stated)	?	348*[may fluoresce violet]	82	43*[may fluoresce violet]	?
COc1ccc(S(=O)(=O)n2nc(C)cc2C)cc1OC	99	103	105	98	95
O=[N+]([O-])c1cc2cccnc2c2ncccc12	104	102	109	102	102
CC(C)(C)OC(=O)NCCCCCNC(=O)c1[nH]cnc1C(=O)NC1CCN(C(=O)OC(C)(C)C)CC1	100	99	102	96	106
CC(C)CNc1nc(N)c([N+](=O)[O-])c(NC2CCCCC2)n1	109	101	103	102	107
NC(=O)CSc1oc(-c2ccco2)nc1S(=O)(=O)c1ccccc1	102	93	96	108	101
Cc1ccc2[nH]c3c(=O)n(CC(=O)N4CCN(C)CC4)ncc3c2c1	115	193*	111	78	117
O=C(CN(C(=O)C1CSC(=O)C1)c1cccc(F)c1)NCc1ccc2c(c1)OCO2 (configuration not stated)	96	96	94	99	97
COc1cccc(C(C)NC(=O)c2ccncc2)c1 (configuration not stated)	113	115	106	100	108
COc1ccc(NC(=O)CSc2nnc(NC(=O)C3CCC3)s2)c(OC)c1	?	199*[may fluoresce violet]	90	46*[may fluoresce violet]	?
Cc1cc(N2CCOCC2)nc2ccc(NC(=O)C3CCC(C)CC3)cc12 (configuration not stated)	24	184*[may fluoresce violet]	95	57	?
COc1ccc(N2CCN(c3nc4c(C)cccn4c(=O)c3/C=C(\C#N)C(N)=O)CC2)cc1	17	195*	80	68	105
COc1ccccc1/C=C1\CCCC2=C1Nc1nnnn1C2c1ccccc1OC (configuration not stated)	100	102	95	97	98
S=c1[nH]nc(-c2ccco2)n1/N=C/C(Cl)=C/c1ccccc1	89	111	167*	90	94
Cc1ccsc1/C=c1\sc2ncnn2c1=O	81	98	109	100	104
CCOC(=O)c1cc(C)[nH]c(=O)c1C#N	?	680*[may fluoresce violet]	70	33*[may fluoresce violet]	?
CCOC(=O)C1=C(c2ccccc2)NC(=S)NC1c1cc([N+](=O)[O-])ccc1OC (configuration not stated)	27	272*	92	/	116
O=C1ON=C(c2ccccc2)/C1=C/c1ccc(O)c(O)c1	91	97	136	90	111
Nc1nnc(SCC(=O)Nc2cc(F)ccc2F)s1	103	104	103	103	109
O=C(Nc1cccc(N=Cc2cc(Cl)cc(Br)c2O)c1)c1ccco1	90	96	128	95	93
O=C(O)c1ccc(N/N=C/c2c(F)cccc2Cl)cc1	81	101	154*	102	76
O=C(Cc1cccc(NC(=O)C2CCCN(C(=O)C3CCCCC3)C2)c1)Nc1cccc(C(=O)N2CCCC2)c1 (configuration not stated)	96	91	100	92	98
COc1cccc(N2CCN(C(=O)CNC(=O)c3sc4ccccc4c3Cl)CC2)c1	92	99	80	106	/
COC(=O)CCC(=O)OC1(C)C(=O)C=C2C=C(c3ccsc3)OC=C2C1=O (configuration not stated)	94	104	94	102	87
Oc1ccc(/C=N/Nc2ncc(Cl)cc2Cl)cc1	102	108	94	104	109
SMILES	AGP1-GFP MLPCN	MEP2-GFP yeast	LAP4 TOR yeast	RPL19A TOR yeast	CIT2 TOR yeast
OC(CNCc1ccccc1)(c1ccccc1)c1ccccc1	26	211*[may fluoresce violet]	85	66	?
CCCN1CCN(CCCNC(=O)c2ccc(CS(=O)c3ccc(OC)cc3)o2)CC1 (configuration not stated)	98	99	92	97	98
COc1cccc(NS(=O)(=O)c2ccc3c(c2)NC(=O)CC(=O)N3)c1	99	102	93	99	106
Cc1ccc(N2C(=O)c3ccccc3NC2c2ccccc2O)cc1 (configuration not stated)	99	200*	141	110	145
CCOc1ccc(CNC(=O)CCCn2ccc3cc(S(=O)(=O)N4CCCC4)ccc32)cc1	14	154	81	22*[may fluoresce violet]	?
Clc1ccccc1N=C1NN=C(c2cccs2)CS1	93	96	155*	92	90
CCC(c1nnnn1C(C)(C)C)N(Cc1ccco1)Cc1cc2cccc(C)c2[nH]c1=O (configuration not stated)	?	350*[may fluoresce violet]	98	54	?
COc1ccccc1-c1nnc(SCC(=O)N2CCOCC2)n1-c1ccccc1	99	100	98	95	103
CC1CCCC(NC(=O)c2cccs2)C1C (configuration not stated)	89	93	95	89	83
CC1CCN(C(=O)c2ccccc2NC(=O)c2cccc(S(=O)(=O)N(C)C)c2)CC1	100	96	99	99	102
CCCCN(C(=O)c1c(CC)noc1C)c1c(N)n(CCCC)c(=O)[nH]c1=O	112	107	109	105	101
COc1ccc2ccccc2c1/C=N/Nc1cccc(C(=O)O)c1	91	114	166*	102	92
O=C(Nc1cc(F)c(Br)cc1F)c1ccc(Cl)cc1	139	260*	154*	78	126
Cc1cccc(N2CCN(C(=O)[C@H](C)N3C(=O)C4CC=CCC4C3=O)CC2)c1C (some centres not stated)	101	98	94	101	106
CCN(CC)S(=O)(=O)c1ccc(Cl)c(C(=O)Oc2cccnc2)c1	?	444*[may fluoresce violet]	82	43*[may fluoresce violet]	?
Cc1cccn2c(=O)c3cc(C#N)c(=NC(=O)c4ccco4)n(Cc4ccco4)c3nc12	19	135	104	80	?
CCN1CCN(C2=C(NS(=O)(=O)c3ccccc3)C(=O)c3ccccc3C2=O)CC1	?	250*[may fluoresce violet]	53	38*[may fluoresce violet]	?
O=C(O)c1ccc(N2C(=O)CC(N3CCN(c4cccc(C(F)(F)F)c4)CC3)C2=O)cc1 (configuration not stated)	?	603*[may fluoresce violet]	90	39*[may fluoresce violet]	?
Cc1cccc(Oc2ncnc(N)c2[N+](=O)[O-])c1	99	106	107	101	97
CC1CCCCN1C(=O)C(=O)c1cn(CC(=O)N2CCCC2)c2ccccc12 (configuration not stated)	106	102	103	92	106
Cc1ccc(CNC(=O)C2CC(=O)N(C3CCCC3)C2)cc1 (configuration not stated)	97	93	101	97	91
O=C(OCC(=O)N1CCN(C(=O)c2ccco2)CC1)c1cc(-c2ccco2)nc2ccccc12	97	103	123	87	128
COc1ccc(-c2nn(-c3ccccc3)cc2CO)cc1	99	105	107	103	106
O=C(c1cccc(COc2ccc(Cl)cc2Cl)c1)N1CCN(c2ccccn2)CC1	89	101	162*	91	87
CCN(CC)c1ccc(/C=C/c2nc3ccccc3s2)cc1	102	206*	145	111	149
